Sampled rows, rich in hits. Any-hit rate of the full collection: about 3.8%.
FAS-TE inh: inhibitors of human fatty acid synthase thioesterase domain; P49327; recombinant FAS-TE, OMFH fluorogenic substrate, fluorescence endpoint; inhibition, % at 15 µM; 0.67% of 360,000 active; AID 602261;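 active = compounds whose normalised, plate-corrected inhibition of enzyme fluorescence in the single-dose primary screen is 50% or more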;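 note: 0% = DMSO with enzyme and 100% = substrate without enzyme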
SUMO Mot1 rescue: blocks SUMOylation pathway, rescuing yeast Mot1-301 growth | S. cerevisiae Mot1-301 growth rescue, ATP luminescence, 38.5C; percent above DMSO median, 100 means doubled | growth rescue, % at 18.8 µM | 1% of 320,000 active | AID 2716;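 active = every valid replicate shows activation above 250% relative to neutral control wells; inactive = the rest, any valid replicate at or below 250%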;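 note: OY570 slx delta 5 strain wells were the positive control but not used for scaling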
Cardio protect: modulators protecting cardiomyocytes from myocardial damage | H9c2 cardiomyocytes, H2O2 injury protection, ATPLite, 2 h | protection from H2O2 cell death, % at 20 µM | 0.63% of 360,000 active | AID 588492;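 active = compounds giving at least 50% protection of heart cells from peroxide-induced death in the single-dose screen, raw or plate-pattern-corrected value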;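 note: 0% = DMSO wells with peroxide and 100% = DMSO wells without peroxide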
MPTP inh: blocks calcium-induced mitochondrial swelling; isolated mouse mitochondria, Ca2+ swelling absorbance, 30 min; inhibition, % at 10 µM; 1.4% of 360,000 active;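 active = inhibition of 50% or more, scaled per plate between neutral and stimulator controls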;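 note: 0% = DMSO wells given calcium and 100% = 1 mM EGTA wells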
aDG glyco act: alpha-DG glycosylation activation | Pro5-aDG cells, alpha-DG glycosylation AlphaScreen (IIH6); 0% Pro5, 100% B10-LARGE cell signal | activation, % at 10 µM | 0.22% of 360,000 active | AID 624168;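 active = activation of at least 8% versus controls, or a plate z-score of at least 8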;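 note: Pro5 are CHO cells carrying HIG-tagged alpha-DG that lacks glycosylation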
Yeast superoxide: yeast age-related superoxide inhibition as caloric restriction mimetic | S. cerevisiae aged cells, superoxide DHE fluorescence; hits give low values | superoxide response (% of plate mean), % at 10 µM | 0.18% of 330,000 active;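 active = superoxide response under a set limit, about three screen SD below normal, cut at about 65% in these data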;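 note: yeast aged for seven days with compound at 30 °C before DHE staining; 100% = average MFI of all compound-treated wells on the plate with controls excluded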
* = called active by the depositor; · = no result given.

SMILES | FAS-TE inh | SUMO Mot1 rescue | Cardio protect | MPTP inh | aDG glyco act | Yeast superoxide
CC(C)c1cc(N2CCN(C(=O)c3ccco3)CC2)n2c(nc3ccccc32)c1C#N | 9 | 0 | 52* | -2 | 0 | 100
C=CCn1c(SCC(=O)Nc2cccc(S(N)(=O)=O)c2)nc2sc(C)c(C)c2c1=O | 8 | 7 | 14 | 0 | 0 | 101
Cc1cccc(NC(=O)CSc2nc3ccc(N4C(=O)c5ccccc5C4=O)cc3s2)c1C | 0 | -12 | -1 | -1 | 0 | 104
COc1ccc(NC(=O)Nc2ccccc2)cc1S(=O)(=O)N1CCCCC1 | 0 | 25 | -12 | -1 | 0 | 102
Cc1noc(C)c1COc1ccc(C(=O)NNC(=O)c2ccccc2F)cc1 | -6 | -4 | 4 | -1 | 0 | 96
CN(C(=O)c1cccc(NC(=O)Cc2ccc(NC(=O)C3CCN(C(=O)C4CCCCC4)CC3)cc2)c1)C1CC1 | -7 | · | -2 | -1 | 0 | ·
COc1ccccc1N1CCN(C(=O)C2CCN(S(=O)(=O)c3ccccc3F)CC2)CC1 | -2 | -2 | 8 | -2 | 0 | 83
O=C(CSCc1ccc(F)cc1)Nc1ccccc1 | 0 | 5 | 0 | -1 | 0 | 107
O=c1[nH]c(NCc2ccccc2)nc2c1CCCC2 | -5 | -14 | 53* | 0 | 0 | 110
CC(C)(C)NC(=O)c1cccc(NC(=O)c2ccc(NC(=O)c3ccco3)cc2)c1 | -6 | -11 | 74* | 0 | 0 | 109
CCCS(=O)(=O)c1c(S(=O)(=O)CCC)c2c(C)cccn2c1C(=O)N/N=C/c1cc(O)cc(O)c1 | 10 | 15 | 53* | 1 | 1 | 87
Cc1ccc(C(=O)N2CCC(C(=O)Nc3cccc([N+](=O)[O-])c3)CC2)cc1 | 13 | 123 | 0 | 2 | 0 | 94
CC(C)CNC(=O)C(=O)NCc1ccccn1 | -9 | 315* | 11 | -2 | 0 | 108
Cc1ccc(NC(=O)C2C3CCC(O3)C2C(=O)O)cc1Cl (configuration not stated) | -6 | 355* | -2 | 0 | 0 | 100
O=C(Nc1ccccc1)N1CCSc2cc(Cl)ccc21 | -7 | · | -4 | 6 | 1 | 104
Cc1cccc(-n2ccnc2CN2CCC(CO)(Cc3ccccc3)CC2)c1 | -3 | 643* | 2 | 1 | 0 | 104
Oc1c(Cl)cc(Cl)cc1C=Nc1ccc(Br)cc1 | -3 | 38 | 44 | 1 | 0 | 92
O=C(CCc1nc2ccccc2c(=O)[nH]1)NNC(=O)c1ccc(Cl)cc1 | -3 | -8 | 61* | 0 | 0 | 101
COC(=O)Nc1nc2ccc(-c3n[nH]c(=O)c4ccccc34)cc2[nH]1 | -13 | 3 | 68* | -2 | 0 | 105
COc1cc(/C=N/Nc2nc(N3CCCCC3)nc(N3CCCCC3)n2)ccc1OC(=O)c1ccco1 | · | 0 | · | · | · | 138
COc1cccc(/C=N/Nc2nc3ccccc3n3cnnc23)c1O | -5 | 10 | 43 | 8 | 0 | 102
CN(C)c1cccc(/C=C(\C#N)c2ccccc2)c1 | 28 | 8 | -20 | 0 | 0 | 113
O=S(=O)(c1cccc(-c2csc(-c3cccnc3)n2)c1)N1CCCCC1 | 22 | -4 | -4 | 0 | 0 | 125
Cc1ccc(C(=O)Nc2nc(-c3ccccn3)cs2)s1 | 4 | 28 | 59* | -3 | 2 | 99
CCSc1nc(=S)cc(C)[nH]1 | -4 | 108 | -5 | 0 | 0 | 59*
SMILES | FAS-TE inh | SUMO Mot1 rescue | Cardio protect | MPTP inh | aDG glyco act | Yeast superoxide
CN(C)c1ccc(NC(=O)C2C3C=CC(C3)C2C(=O)O)cc1 (configuration not stated) | -3 | -24 | -14 | -1 | 0 | 103
COc1ccc(Cc2n[nH]c(=O)c3ccccc23)cc1OC | 0 | -2 | 62* | 0 | 0 | 98
COc1cccc(CNC(=O)CCS(=O)(=O)c2cccc3nonc23)c1 | -14 | 286* | 8 | 0 | 0 | 90
CCCCCCCC/C=C\CCCCCCCC(=O)NCCc1ccc(O)c(O)c1 | -7 | 4 | 67* | 6 | 0 | 109
Nc1nonc1-n1nnc(C(=O)N/N=C/c2ccccn2)c1CNc1ccccc1 | 4 | -10 | 50* | -1 | 0 | 84
O=[N+]([O-])c1ccccc1S(=O)(=O)N1CCN(S(=O)(=O)c2ccc3c(c2)OCCO3)CC1 | 53* | 15 | -14 | 0 | 0 | 69
O=C(NN1CCOCC1)c1ccccc1 | -2 | 18 | 8 | 0 | 0 | 95
COc1cc(/C=C2\COC/C(=C\c3ccc(O)c(OC)c3)C2=O)ccc1O | -1 | 1 | 53* | 5 | 0 | 99
CCOC(=O)C1=C(C)N=c2s/c(=C\c3ccncc3)c(=O)n2C1c1ccc2c(c1)OCO2 (configuration not stated) | 17 | -9 | 55* | 0 | 0 | 110
O=C(CCc1nc2ccccc2c(=O)[nH]1)Nc1ccc(F)cc1 | -14 | -4 | 62* | 1 | 0 | 113
O=C(Nc1cccnc1)c1cc(Br)c(Br)s1 | 3 | 32 | -2 | 2 | 0 | 118
CCN1/C(=C/C=C/c2oc3ccc(-c4ccccc4)cc3[n+]2CC)Oc2ccc(-c3ccccc3)cc21 | -157 | 339* | -33 | 37 | 0 | 293
Cc1ccc2nc(-c3cccc(SC4CCCCC4)c3)c(NCc3ccccc3)n2c1 | 18 | · | -31 | 12 | 1 | 106
CN(C)c1ccc(C(=O)Nc2nnc(-c3ccc(Cl)cc3)o2)cc1 | 1 | 12 | 53* | -2 | 0 | 105
COc1ccc(OC)c(NC(=O)CSc2nnc3ccc(-c4ccccn4)nn23)c1 | -7 | -3 | 4 | 0 | 0 | 99
COc1cc(OC)cc(C(=O)NNC(=O)CCc2nc3ccccc3c(=O)[nH]2)c1 | -5 | -12 | 56* | 0 | 0 | 78
Cc1c(OCC(=O)NCCN2CCOCC2)ccc2c1oc(=O)c1ccccc12 | -3 | 11 | 61* | -2 | -1 | 118
CN(C)c1ccc(C(C[N+](=O)[O-])c2c(N)n(C)c(=O)n(C)c2=O)c(F)c1C#N (configuration not stated) | -5 | 78 | 7 | 0 | 0 | 108
Cc1cccc(CS(=O)(=O)c2nnc([C@H](Cc3ccccc3)NC(=O)OC(C)(C)C)o2)c1 | 57* | 166 | -18 | 1 | 0 | 93
COC(=O)c1c(C)[nH]c(C(=O)COc2ccc3ccc(=O)oc3c2)c1C | 2 | -4 | 81* | 1 | 0 | 135
C/C(=N\NC(=O)c1nnn(-c2nonc2N)c1CN1CCc2ccccc21)c1ccccc1O | 6 | -11 | 58* | 0 | 1 | 90
COc1cc(OC)cc(-c2c(-c3ccc(C(C)=O)cc3)c3cc(-c4cccc5[nH]ccc45)ccc3n2C)c1 | 37 | 37 | -8 | 0 | 1 | 86

Bioassay records: PubChem, several laboratories
